From PubChem BioAssay (NCATS) come the findings set out here.

Assay [1] can be described thus: AP1 Signaling Pathway (AID 357; active = well fitted curve in either direction with a large enough effect, not every such curve was filed as active;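 also: ME-180 reporter cells stimulated with EGF at its EC50 level; % is scaled to controls: 0 for no effect and ±100 for the full control effect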). The conditions noted are these: ME-180 AP-1-bla reporter, EGF-induced, beta-lactamase ratio, 5 h; at 7.69 µM (top of the series) unless noted. The gist of the method:
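First, ME-180 AP-1-bla cells were cultured overnight at 37 °C in low-serum Opti-MEM. Next, titrated compounds with EC50 EGF were incubated 5 hours. Finally, CCF4 was added for 2.5 hours and the 460/530 nm ratio recorded.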

Assay [2] has as its target Cytochrome P450 1A2 (Homo sapiens) (UniProt P05177). Kind of assay: p450-cyp1a2 (AID 410; calls by dose curve). The essentials: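 Luminescent readout of luciferin formed from Luciferin-ME by human CYP1A2; data normalized against complete inhibition by 57 uM furafylline. Enzyme 20nM, substrate 100uM at Km, 100mM KPO4 buffer, 60 min reaction at room temperature.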
Assay [3] is described as follows: NFAT Signaling Pathway (AID 444; active = well fitted curve in either direction with a large enough effect, not every such curve was filed as active;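 also: carbachol stimulus at about its EC50 of 1 µM final; % is scaled to controls: 0 for no effect and ±100 for the full control effect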). The conditions noted are these: Jurkat NFAT-bla M1, carbachol, beta-lactamase ratio, 5 h; at 7.69 µM (top of the series) unless noted. The essentials:
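Jurkat cells with NFAT-driven β-lactamase reporter and co-expressed M1 receptor, stimulated with carbachol (final 1 uM, ~EC50), compound titration, 5 h at 37 °C. CCF4 loaded 1 h at RT; 460/530 nm ratio gave %activity and AC50.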

Assay [4] in a line: Stat Signaling Pathway (AID 446; active = well fitted curve in either direction with a large enough effect, not every such curve was filed as active;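 also: ME-180 cervical cancer cells given 40 pM IL-6 alongside compound; SIE-controlled beta-lactamase reporter measured as 460/530 nm FRET emission ratio; % is scaled to controls: 0 for no effect and ±100 for the full control effect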). The conditions noted are these: ME-180 SIE beta-lactamase reporter, IL-6 stimulated, 5 h; at 7.69 µM (top of the series) unless noted. The gist of the method: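 Reporter line: ME-180 cervical carcinoma, SIE-beta-lactamase. Treatment: compound with 40 pM IL-6, 5 hrs, 37 C, in low-serum OPTI-MEM with 10 mM HEPES pH 7.3. Detection: 460/530 nm fluorescence.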

Assay [5] has as its target Glucocorticoid receptor (Homo sapiens) (UniProt P04150). Kind of assay: GR-GFP Redistribution (AID 450;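 active = compounds whose dose series gives a full or clear partial fitted curve of increased nuclear translocation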; also: potency is read from the fitted curve at half-maximal effect). The conditions noted are these: U2OS GR-GFP nuclear translocation, laser cytometry, 2 h.
For assay [6] the target is unchanged. The assay is described as follows: GR-EFC Redistribution (AID 451; calls by dose curve; also: potency is read from the fitted curve at half-maximal effect). The conditions noted are these: CHO-K1 GR-EFC translocation, beta-gal luminescence, 2 h. The gist of the method:
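CHO-K1 cells expressing nuclear EA and GR-ED fragments of b-gal; compounds titrated up to 46 uM final, 2 h at 37 C. GR nuclear translocation read as complemented b-gal luminescence after 1 h RT detection.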

For assay [7], the target named is Mitogen-activated protein kinase 10 (Mus musculus) (UniProt Q61831). Kind of assay: JNK3 AlphaScreen Assay (AID 530; active = well fitted curve in either direction with a large enough effect, not every such curve was filed as active;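 also: kinase came from lysate of stimulated human HepG2 cells; signal reports phosphorylation of biotinylated GST-cJun 1-79 at Ser73 with 10 µM ATP; % is scaled to controls: 0 for no effect and ±100 for the full control effect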). The essentials: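 Pre-activated (IL-1β/TNFα) JNK3 in HepG2 lysates phosphorylates biotin-GST-cJun(1-79), 10 uM ATP; anti-phospho-cJun(Ser73) AlphaScreen read at room temperature, pH 7.6 Tris buffer. Compounds pre-incubated 15 min as titrations.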
(In general: Alpha assays give light when donor and acceptor beads are brought close together.)

In assay [8] the target is 3',5'-cyclic-AMP phosphodiesterase 4B (Homo sapiens) (UniProt Q07343). Kind of assay: qHTS Assay for Inhibitors of PDE-IV (AID 607; active = well fitted activation curve with a large enough effect in the main read-out, with a control signal flat, not every such curve was filed as active; also: % of control where 0% means no effect). The essentials: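 Cell-based read-out of cAMP via a modified cyclic nucleotide-gated channel and membrane potential dye (535/590 nm) in HEK293 cells expressing PDE4 endogenously. Compounds tested up to 22.9 uM final; 100 uM RO 20-1724 reference.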

Assay [9] in a line: qHTS Assay for Lipid Storage Modulators (AID 1519; calls by dose curve). The conditions noted are these: Drosophila S3 cells, BODIPY lipid droplet/cell ratio, laser cytometry, cells loaded with oleic acid; for activity change, negative = inhibition: at 25.7 µM (top of the series). The gist of the method:
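Cells seeded at 5,000 per well were treated with compounds over a concentration series and loaded with oleic acid (400 uM, as added). Lipid droplet fluorescence (488 nm excitation, 500-530 nm channel) was read by laser-scanning cytometry and normalized to 20 uM Triacsin C.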
Background: Quantitative high-throughput screening tests each substance at several concentrations.

Assay [10] addresses Ubiquitin carboxyl-terminal hydrolase 1 (Homo sapiens) (UniProt O94782). Kind of assay: Inhibitors of USP1/UAF1: Pilot qHTS (AID 504865). Also: nearly all actives have a fitted effect of over 35% in size. Also: potency is read from the fitted curve at half-maximal effect. The gist of the method: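 In 50mM HEPES pH 7.8 containing 0.5mM EDTA, 1mM TCEP, 0.1 mg/ml BSA and 0.01% Tween-20, 1nM USP1/UAF1 is exposed to compound for 15 min, then Ub-Rho (150nM final) is added and fluorescence is read over time.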
In assay [11] the target is ATP-dependent 6-phosphofructokinase (Trypanosoma brucei brucei) (UniProt O15648). The assay is described as follows: qHTS Assay to Find Inhibitors of T. brucei phosphofructokinase: hit validation (AID 492961). Also: % is scaled to controls: 0 for no effect and ±100 for the full control effect. The gist of the method: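 Luminescence from ADP-Glo reports ADP generated as T. brucei PFK (1.25 nM) phosphorylates 0.5 mM fructose-6-phosphate using 0.1 mM ATP. Reactions ran 45 min at room temperature, pH 8.0.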

Assay [12] has as its target Luciferin 4-monooxygenase (Photinus pyralis) (UniProt P08659). The assay is described as follows: Biochemical firefly luciferase enzyme assay for NPC (AID 624030).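 Also: purified P. pyralis luciferase at 10 nM with luciferin and ATP substrate; 0% = DMSO and -100% = full luciferase inhibition by PTC124 control; nearly all actives have a fitted effect of over 70% in size.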 The gist of the method:
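Purified P. pyralis luciferase at 10 nM in 50 mM Tris Acetate (final), luminescence read within 5 minutes of enzyme addition to compounds. Activity normalised to PTC124 versus DMSO; concentration-response curves classed by r2, magnitude and activity.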

Assay [13] can be described thus: qHTS profiling for inhibitors of Plasmodium falciparum proliferation (AID 504749).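 Also: 0% = DMSO vehicle and full inhibition = artemisinin control; nearly all actives have a fitted effect of over 60% in size.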 The conditions noted are these: P. falciparum in erythrocytes, SYBR Green DNA, 72 h, at 12.8 µM (top of the series). The essentials:
(§1)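 P. falciparum-infected erythrocytes (0.3% parasitemia, 2.5% hematocrit) incubated with compound 72 h at 37 C, 5% CO2. Parasite DNA detected by SYBR Green after lysis, overnight at room temperature; normalised to 0.29 uM artemisinin and DMSO.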

The test system of assay [14] is AS120. Described as above. The conditions noted are these: P. falciparum in erythrocytes, SYBR Green DNA, 72 h; series mostly up to 28.7 µM. The gist of the method:
as §1

The subject of assay [15] is CP201. The assay is described as above. The conditions noted are these: P. falciparum in erythrocytes, SYBR Green DNA, 72 h; series mostly up to 12.8 µM. The gist of the method: as §1
The subject of assay [16] is CP238. The assay is described as above. The conditions noted are these: P. falciparum in erythrocytes, SYBR Green DNA, 72 h; series mostly up to 12.8 µM. The essentials: as §1
For assay [17], the system named is CP262. Described as above. The conditions noted are these: P. falciparum in erythrocytes, SYBR Green DNA, 72 h; series mostly up to 12.8 µM. The essentials: as §1
The test system of assay [18] is CP265. The description is as above. The conditions noted are these: P. falciparum in erythrocytes, SYBR Green DNA, 72 h; series mostly up to 12.8 µM. The gist of the method: as §1
Assay [19] deals with FAB9. The assay is described as above. The conditions noted are these: P. falciparum in erythrocytes, SYBR Green DNA, 72 h; series mostly up to 12.8 µM. The gist of the method:
as §1

Assay [20] deals with JCK. The description is as above. The conditions noted are these: P. falciparum in erythrocytes, SYBR Green DNA, 72 h; series mostly up to 12.8 µM. The gist of the method:
as §1

The mark [21] stands for this setting: measured here: cell count channel max response.
The mark [22] stands for this setting: measured here: lipid channel max response.

“And” between values parts separate entries of the source, which are not always exact repeats. Identical values can stand only once. Records with an inconclusive call do not appear. The source made the active and inactive calls. Unless noted, calls follow the shape of the dose curve; as a rule, active = well fitted curve in the direction sought with a large enough effect; inconclusive = small, poorly fitted or top-dose-only effect, or another doubt; inactive = no such curve, though single readings can be large; an effect the other way counts as inactive or inconclusive. A value given as a limit tells only on which side of the number the result lay.

Sequence of Glucocorticoid receptor (Homo sapiens) (P04150 whole entry, looked up): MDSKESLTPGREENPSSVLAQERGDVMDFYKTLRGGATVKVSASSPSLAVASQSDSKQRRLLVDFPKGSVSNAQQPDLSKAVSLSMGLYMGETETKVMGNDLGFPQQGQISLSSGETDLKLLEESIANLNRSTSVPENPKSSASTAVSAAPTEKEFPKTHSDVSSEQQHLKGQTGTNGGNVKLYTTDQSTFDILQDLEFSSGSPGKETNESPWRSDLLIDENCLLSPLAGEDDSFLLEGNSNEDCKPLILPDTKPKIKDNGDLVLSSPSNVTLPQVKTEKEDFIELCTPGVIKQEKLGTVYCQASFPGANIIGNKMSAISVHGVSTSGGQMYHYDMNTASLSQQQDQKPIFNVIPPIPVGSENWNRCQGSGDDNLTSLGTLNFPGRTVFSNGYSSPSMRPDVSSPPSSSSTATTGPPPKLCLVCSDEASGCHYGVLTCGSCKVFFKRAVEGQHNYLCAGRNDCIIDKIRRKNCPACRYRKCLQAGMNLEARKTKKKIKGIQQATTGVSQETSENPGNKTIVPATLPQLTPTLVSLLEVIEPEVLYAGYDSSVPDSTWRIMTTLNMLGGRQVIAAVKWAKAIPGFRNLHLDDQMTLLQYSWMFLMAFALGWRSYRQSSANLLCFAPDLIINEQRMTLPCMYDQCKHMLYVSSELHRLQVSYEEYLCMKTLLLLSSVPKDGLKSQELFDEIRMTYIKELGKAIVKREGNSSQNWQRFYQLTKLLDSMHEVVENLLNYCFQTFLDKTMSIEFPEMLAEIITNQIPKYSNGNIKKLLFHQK
Sequence of Luciferin 4-monooxygenase (Photinus pyralis) (P08659 whole entry, looked up): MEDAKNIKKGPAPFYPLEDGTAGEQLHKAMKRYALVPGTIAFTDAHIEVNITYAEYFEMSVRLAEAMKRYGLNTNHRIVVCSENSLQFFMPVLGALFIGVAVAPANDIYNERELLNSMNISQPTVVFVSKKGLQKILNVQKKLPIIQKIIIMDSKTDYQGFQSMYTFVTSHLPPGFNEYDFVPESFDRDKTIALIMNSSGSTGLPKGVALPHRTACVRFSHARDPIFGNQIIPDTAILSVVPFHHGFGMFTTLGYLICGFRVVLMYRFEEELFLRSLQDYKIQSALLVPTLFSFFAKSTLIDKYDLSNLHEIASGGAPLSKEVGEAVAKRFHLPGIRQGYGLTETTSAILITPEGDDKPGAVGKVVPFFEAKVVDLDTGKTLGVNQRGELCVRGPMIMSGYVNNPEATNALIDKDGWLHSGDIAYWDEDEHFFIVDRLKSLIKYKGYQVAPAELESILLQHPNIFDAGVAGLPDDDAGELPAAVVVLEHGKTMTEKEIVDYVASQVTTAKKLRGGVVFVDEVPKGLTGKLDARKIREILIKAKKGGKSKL
Sequence of 3',5'-cyclic-AMP phosphodiesterase 4B (Homo sapiens) (Q07343 whole entry, looked up): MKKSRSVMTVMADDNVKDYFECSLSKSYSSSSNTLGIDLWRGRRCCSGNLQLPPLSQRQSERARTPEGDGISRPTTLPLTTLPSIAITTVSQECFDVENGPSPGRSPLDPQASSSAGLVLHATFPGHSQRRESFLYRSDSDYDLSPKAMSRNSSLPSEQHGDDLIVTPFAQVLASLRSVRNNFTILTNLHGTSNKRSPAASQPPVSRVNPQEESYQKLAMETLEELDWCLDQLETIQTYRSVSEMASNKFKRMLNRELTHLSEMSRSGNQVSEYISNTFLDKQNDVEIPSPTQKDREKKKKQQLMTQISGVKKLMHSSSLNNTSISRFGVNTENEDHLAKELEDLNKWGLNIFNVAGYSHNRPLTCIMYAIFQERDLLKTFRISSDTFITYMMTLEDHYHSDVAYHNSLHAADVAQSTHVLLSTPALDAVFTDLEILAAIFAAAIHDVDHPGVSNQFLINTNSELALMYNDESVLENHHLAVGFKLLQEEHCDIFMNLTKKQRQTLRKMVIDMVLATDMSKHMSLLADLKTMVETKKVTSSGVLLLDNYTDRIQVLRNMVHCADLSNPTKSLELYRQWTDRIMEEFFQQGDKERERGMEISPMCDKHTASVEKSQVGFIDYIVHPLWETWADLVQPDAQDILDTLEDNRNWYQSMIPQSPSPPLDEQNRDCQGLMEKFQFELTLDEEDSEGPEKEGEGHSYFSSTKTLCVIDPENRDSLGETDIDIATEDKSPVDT
Sequence of Cytochrome P450 1A2 (Homo sapiens) (P05177 whole entry, looked up): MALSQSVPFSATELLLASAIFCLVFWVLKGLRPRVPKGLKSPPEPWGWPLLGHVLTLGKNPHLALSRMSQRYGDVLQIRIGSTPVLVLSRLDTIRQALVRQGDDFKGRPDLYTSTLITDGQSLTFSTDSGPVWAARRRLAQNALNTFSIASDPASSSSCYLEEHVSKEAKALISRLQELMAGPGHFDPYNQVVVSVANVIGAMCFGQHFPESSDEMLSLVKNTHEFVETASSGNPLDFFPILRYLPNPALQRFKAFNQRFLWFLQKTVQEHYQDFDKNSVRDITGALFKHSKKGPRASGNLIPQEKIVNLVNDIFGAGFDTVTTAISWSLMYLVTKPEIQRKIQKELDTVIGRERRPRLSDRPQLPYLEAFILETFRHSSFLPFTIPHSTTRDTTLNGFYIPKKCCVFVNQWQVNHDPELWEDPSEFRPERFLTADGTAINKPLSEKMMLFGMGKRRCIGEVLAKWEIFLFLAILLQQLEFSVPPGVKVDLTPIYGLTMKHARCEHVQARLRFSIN
Sequence of Ubiquitin carboxyl-terminal hydrolase 1 (Homo sapiens) (O94782 whole entry, looked up): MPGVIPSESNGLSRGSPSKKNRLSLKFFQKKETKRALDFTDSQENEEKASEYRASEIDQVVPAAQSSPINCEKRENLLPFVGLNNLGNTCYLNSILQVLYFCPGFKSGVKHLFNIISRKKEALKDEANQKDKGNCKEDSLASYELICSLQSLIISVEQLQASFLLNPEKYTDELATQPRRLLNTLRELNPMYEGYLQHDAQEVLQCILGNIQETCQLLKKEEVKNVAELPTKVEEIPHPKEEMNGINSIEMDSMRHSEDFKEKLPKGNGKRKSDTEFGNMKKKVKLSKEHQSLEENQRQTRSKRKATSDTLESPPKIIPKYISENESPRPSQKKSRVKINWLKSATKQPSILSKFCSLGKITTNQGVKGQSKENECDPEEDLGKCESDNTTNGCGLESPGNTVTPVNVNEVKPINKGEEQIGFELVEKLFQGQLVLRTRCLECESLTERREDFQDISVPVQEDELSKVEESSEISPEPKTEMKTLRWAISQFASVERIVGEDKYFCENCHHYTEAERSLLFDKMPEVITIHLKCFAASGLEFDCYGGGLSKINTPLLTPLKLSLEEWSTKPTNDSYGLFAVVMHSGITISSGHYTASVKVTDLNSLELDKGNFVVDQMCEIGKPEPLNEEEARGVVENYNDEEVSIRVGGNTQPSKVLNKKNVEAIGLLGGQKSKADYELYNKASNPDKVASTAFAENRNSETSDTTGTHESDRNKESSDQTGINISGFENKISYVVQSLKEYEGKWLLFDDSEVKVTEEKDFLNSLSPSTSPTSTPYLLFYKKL
Sequence of ATP-dependent 6-phosphofructokinase (Trypanosoma brucei brucei) (O15648 whole entry, looked up): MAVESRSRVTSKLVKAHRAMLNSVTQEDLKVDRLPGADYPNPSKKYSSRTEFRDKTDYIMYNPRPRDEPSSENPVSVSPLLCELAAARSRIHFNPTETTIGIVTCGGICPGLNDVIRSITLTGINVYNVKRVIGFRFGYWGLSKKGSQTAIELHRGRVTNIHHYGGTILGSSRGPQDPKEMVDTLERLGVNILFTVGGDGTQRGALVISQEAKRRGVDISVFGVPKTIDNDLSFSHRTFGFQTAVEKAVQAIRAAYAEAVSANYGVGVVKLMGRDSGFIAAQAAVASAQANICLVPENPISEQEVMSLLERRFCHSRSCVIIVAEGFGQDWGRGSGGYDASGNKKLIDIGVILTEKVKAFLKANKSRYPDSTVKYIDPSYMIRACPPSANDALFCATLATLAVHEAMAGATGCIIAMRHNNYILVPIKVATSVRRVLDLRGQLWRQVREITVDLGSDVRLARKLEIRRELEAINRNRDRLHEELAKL

As to `C[C@H]1NC(=O)NC1=O`, the activity change, negative = inhibition in assay [1] was 18% [at 17.2 µM] (inactive) and -9.42% [at 17.2 µM] (inactive); in assay [3], -10.2% [at 17.2 µM] (inactive) and -1.97% [at 17.2 µM] (inactive); in [9], -0.728% (inactive). Also, the Potency entry in assay [2], in assay [7], in assay [8] and in assay [10] was “inactive” in each case. Also, the activity, negative = inhibition in assay [4] was -29.7% [at 17.2 µM] (inactive) and -2.24% [at 17.2 µM] (inactive). In addition, the Potency in assay [5] and in [6] was > 20.6 µM (inactive) in each case. For the same compound, the max response was -2.21% in [9] (setting [21]) and -1.48% in [9] (setting [22]).
For `CN(C)[C@H]1C(=O)C(C(=O)NCN2CCCC2)=C(O)[C@]2(O)C(=O)C3=C(O)c4c(O)cccc4[C@@](C)(O)[C@H]3C[C@@H]12`, the activity change, negative = inhibition was 4.94% [at 17.2 µM] (inactive) in assay [1], -7.08% [at 17.2 µM] (inactive) in assay [3] and -2.08% (inactive) in assay [9]. The Potency entry in assay [2], in [7], in assay [8], in [14], in [15] and in assay [16] was “inactive” throughout. Besides, the Potency result in assay [17], in assay [18], in assay [19] and in assay [20] was “inactive” in each case. The activity, negative = inhibition is 7.95% [at 17.2 µM] (inactive) in assay [4], -2.6% (inactive) in assay [13] (parasite line A) and 2.5% (inactive) in assay [13] (parasite line B). In addition, the results for the Potency in assay [5], in [6] and in [10] were > 20.6 µM (inactive), > 20.6 µM (inactive) and 28.2 µM (active), respectively. The max response in assay [9] (setting [21]) was -14%; in assay [9] (setting [22]), -16.5%. For the same compound, the compound was called inactive in assay [11] and in [12].
For `C/C=C\C(=O)N(CC)c1ccccc1C`, the activity change, negative = inhibition in assay [1] is -1.59% [at 17.2 µM] (inactive); in assay [3], -0.257% [at 17.2 µM] (inactive); in [9], -4.01% (inactive). For the same compound, the Potency entry in assay [2], in assay [7], in assay [8], in assay [14], in [15] and in assay [16] was “inactive” each time. For the same compound, the Potency entry in assay [17], in [18], in assay [19] and in assay [20] was “inactive” in each case. For the same compound, the activity, negative = inhibition in assay [4] is 4.14% [at 17.2 µM] (inactive); in assay [13] (parasite line A), 6.96% (inactive); in [13] (parasite line B), 1.34% (inactive). The Potency in [5] and in assay [6] was > 20.6 µM (inactive) each time. Also, the max response in assay [9] (setting [21]) is -15.1%; in assay [9] (setting [22]) it was -17.7%. The compound was classed as inactive in assay [11] and in assay [12].
Turning to `CC(C)(O/N=C(\C(=O)N[C@@H]1C(=O)N2C(C(=O)[O-])=C(C[n+]3ccccc3)CS[C@@H]12)c1csc(N)n1)C(=O)O`, the activity change, negative = inhibition in assay [1] is 8.59% [at 17.2 µM] (inactive); in assay [3], 7.85% [at 17.2 µM] (inactive); in assay [9] it was 0.159% (inactive). Also, the Potency result in assay [2], in [7], in [8], in assay [10], in [14] and in assay [15] was “inactive” each time. Further, the Potency entry in assay [16], in assay [17], in assay [18], in assay [19] and in [20] was “inactive” throughout. In addition, the activity, negative = inhibition in assay [4] was 7.45% [at 17.2 µM] (inactive); in [13] (parasite line A), 2.04% (inactive); in assay [13] (parasite line B), -2.21% (inactive). Also, the Potency in [5] and in [6] was > 20.6 µM (inactive) in each case. The max response in [9] (setting [21]) was -1.74%; in assay [9] (setting [22]), -1.95%. The result in [11] and in [12] was inactive.
